# Measurements: ChEMBL document CHEMBL3433997, “St. Jude Leishmania screening dataset” (2016)
# Experiments:
# Assay type in all cases: functional
# [1] = target: Solute carrier family 2, facilitated glucose transporter member 1 (Homo sapiens) (UniProt P11166); assay: ST_JUDE_LEISH: Cytotoxicity at 2uM final concentration against transgenic Leishmania Mexicana promastigotes LmGLUT1 that are glucose transport deficient and complemented with the human glucose transporter GLUT1. Activity is measured by DNA content using SYBR green in vitro
# Solute carrier family 2, facilitated glucose transporter member 1 (Homo sapiens), sequence (P11166 whole entry): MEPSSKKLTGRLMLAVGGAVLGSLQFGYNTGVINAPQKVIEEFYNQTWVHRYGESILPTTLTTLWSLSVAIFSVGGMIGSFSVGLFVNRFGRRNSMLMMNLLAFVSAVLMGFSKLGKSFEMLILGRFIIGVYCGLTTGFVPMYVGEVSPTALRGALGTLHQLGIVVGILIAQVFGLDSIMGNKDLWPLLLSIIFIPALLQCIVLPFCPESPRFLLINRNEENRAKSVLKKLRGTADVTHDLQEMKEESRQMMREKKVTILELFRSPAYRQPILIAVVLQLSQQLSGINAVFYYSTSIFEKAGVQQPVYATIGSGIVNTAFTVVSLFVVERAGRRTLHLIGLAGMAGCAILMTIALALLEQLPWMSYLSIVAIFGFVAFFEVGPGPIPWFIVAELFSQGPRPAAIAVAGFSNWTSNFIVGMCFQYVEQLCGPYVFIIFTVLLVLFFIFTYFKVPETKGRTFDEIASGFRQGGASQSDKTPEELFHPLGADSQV
# [2] = target: Hexose transporter 1 (Plasmodium falciparum) (UniProt O97467); assay: ST_JUDE_LEISH: Cytotoxicity at 2uM final concentration against transgenic Leishmania Mexicana promastigotes LmPfHT that are glucose transport deficient and complemented with the Plasmodium falciparum hexose transporter. Activity is measured by DNA content using SYBR green in vitro
# [3] = target: Glucose transporter (Leishmania mexicana) (UniProt O61059); assay: ST_JUDE_LEISH: Cytotoxicity at 2uM final concentration against transgenic Leishmania Mexicana promastigotes LmGT2 that are glucose transport deficient and complemented with the L. Mexicana glucose transporter 2. Activity is measured by DNA content using SYBR green in vitro
SMILES,inhibition [1] [%],inhibition [2] [%],inhibition [3] [%]
CCn1c(CN2CCN(Cc3ccccc3)CC2)nc2cc(NC(=O)c3cccs3)ccc21,1.2,1.22,-1.93
COc1cccc(Nc2nnc(SCC(=O)NNC(=O)c3ccccn3)s2)c1,0.56,2.27,-1.42
COc1cc(CCN(C)Cc2ccc(OC)c(OC)c2)ccc1NC(=O)c1cccc2c(O)c3cccc(F)c3nc12,3.49,1.84,3.27
O=C(Nc1ccncc1)Nc1ccc2c(c1)CCN(C1CCC1)CC2,3.98,3.34,11
